Data published in PubChem BioAssay (EPA / NIEHS).
Records with an inconclusive call do not appear. Activity calls are given as the source filed them. The calls were made as follows, unless noted: active = hit-call score of the fitted dose curve at least 0.9, where 1 is the maximum; inactive = score below 0.9.

What was measured:
[1] = IUF_NPC1_viability_72hr: Viability Assessment at 72 hours in the Leibniz Research Institute for Environmental Medicine (IUF) Neural Progenitor Cell Proliferation Assay (NPC1) (AID 2284209)
Outline: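 Viability was measured by resazurin-to-resorufin fluorescence (alamar blue) after 72 h of continuous exposure without compound renewal. Each well held one hNPC sphere (gestational week 16-19 fetal cortex, 0.25-0.35 mm) cultured in EGF/FGF proliferation medium at 37C and pH 7.2-7.6.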

[2] = CCTE_Mundy_HCI_Cortical_Synap_Neur_Matur_NeuriteSpotCountPerNeuriteLength: CCTE's Synaptogenesis and Neurite Maturation Assay in rat cortical cells for Neurite Spot Count per Neurite Length, Mundy Lab (AID 2284210)
Outline: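 Synaptophysin spots per unit neurite length, measured by automated imaging of MAP2/synaptophysin/Hoechst-stained neurons. Cultures from rat cortex received chemical at DIV 7 with media change through DIV 12; glial growth arrested by AraC at DIV 5; DMSO baseline.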

[3] = CCTE_Mundy_HCI_Cortical_Synap_Neur_Matur_BPCount: CCTE's Synaptogenesis and Neurite Maturation Assay in rat cortical cells for Branch Point Count, Mundy Lab (AID 2284211)
Outline: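 HCI read-out of branch points from MAP2/synaptophysin/Hoechst immunofluorescence; rat cortical cultures, AraC DIV 5, dosing DIV 7, fixed DIV 12; fit in positive direction vs DMSO baseline.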

[4] = CCTE_Mundy_HCI_Cortical_NOG_NeuriteCount: CCTE's Neurite Outgrowth Assay in rat cortical cells for Neurite Count, Mundy Lab (AID 2284212);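 also: cells fixed about two days after chemical exposure began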
Outline: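 Rat cortical primary cells; compound added 2 h post-plating, 1/10 dilution of working solution. Anti-betaIII-tubulin/AF488 ICC; ArrayScan neurite count vs DMSO.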

[5] = CCTE_Mundy_HCI_Cortical_NOG_NeuriteLength: CCTE's Neurite Outgrowth Assay in rat cortical cells for Neurite Length, Mundy Lab (AID 2284213)
Outline: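 First, rat primary cortical cells were plated and, 2 h later, given test chemical as a 1/10 dilution. Finally, βIII-tubulin immunostaining enabled automated imaging of neurite length.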

[6] = CCTE_Mundy_HCI_Cortical_Synap_Neur_Matur_NeuriteLength: CCTE's Synaptogenesis and Neurite Maturation Assay in rat cortical cells for Neurite Length, Mundy Lab (AID 2284214)
Outline: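 Neurite length quantified by automated high-content imaging of MAP2, synaptophysin and Hoechst staining. Rat cortical cells received chemical from DIV 7 to DIV 12 […], glial growth arrested by AraC at DIV 5; DMSO baseline.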

[7] = CCTE_Mundy_HCI_Cortical_Synap_Neur_Matur_NeuriteSpotCountPerNeuron: CCTE's Synaptogenesis and Neurite Maturation Assay in rat cortical cells for Neurite Spot Count per Neuron Count, Mundy Lab (AID 2284215)
Outline: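 Rat primary cortical cells received AraC at DIV 5, then chemicals with a media change at DIV 7, and were fixed at DIV 12. Synaptophysin puncta on MAP2-stained neurites per neuron were counted by high-content imaging, fitted relative to DMSO.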

[8] = CCTE_Mundy_HCI_Cortical_Synap_Neur_Matur_SynapseCount: CCTE's Synaptogenesis and Neurite Maturation Assay in rat cortical cells for Synapse Count, Mundy Lab (AID 2284218)
Outline: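 High-content imaging of synaptophysin puncta per MAP2-positive neuron (Hoechst nuclei) in rat cortical cells exposed DIV 7–12 after glial arrest with AraC at DIV 5; decrease relative to DMSO scored.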

[9] = CCTE_Mundy_HCI_Cortical_Synap_Neur_Matur_NeuriteCount: CCTE's Synaptogenesis and Neurite Maturation Assay in rat cortical cells for Neurite Count, Mundy Lab (AID 2284222);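 also: exposure from day 7 to day 12 in vitro with readout at day 12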
Outline: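 Primary rat cortical cells were plated, treated with AraC at DIV 5, then exposed to chemicals from DIV 7 through DIV 12. After fixation and immunostaining for MAP2 and synaptophysin, imaging quantified neurites, with DMSO as the negative control.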

[10] = CCTE_Mundy_HCI_Cortical_Synap_Neur_Matur_CellBodySpotCount: CCTE's Synaptogenesis and Neurite Maturation Assay in rat cortical cells for Cell Body Spot Count, Mundy Lab (AID 2284223)
Outline: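 Rat primary cortical cultures received AraC at DIV 5 to arrest glia, were dosed with chemical at DIV 7 with media change, and were fixed at DIV 12 (288.33 h). Synaptophysin puncta on MAP2-positive cell bodies per neuron were counted by high-content imaging versus DMSO.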

[11] = CCTE_Mundy_HCI_hNP1_Pro_ResponderAvgInten: CCTE's Proliferation Assay in human neuroprogenitor cells, Mundy Lab (AID 2284224; active = hit-call score of the fitted dose curve at least 0.9, where 1 is the maximum;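 also: human neural progenitor cells hNP1 derived from WA09 embryonic stem cells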)
Outline: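 Proliferation was scored as BrdU labelling intensity in human neural progenitors derived from WA09 embryonic cells, measured 26.25 hours after chemical dosing. Activity was fitted relative to DMSO.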

[12] = TAMU_PeakParms_SingleDonor1434_Chronotropy: Texas A&M University (TAMU) 1.5-hr Human Induced Pluripotent Stem Cell (iPSC)-derived Cardiomyocytes Calcium (Ca+2) Flux Assay for Cardiotoxicity: Chronotropy (changes in peak frequency) (AID 2284217); details: actives raise or lower the signal
Outline: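 iPSC-CMs, donor 1434; 4 conc (0.2–100 uM), 0.5% v/v DMSO, 90 min, 37C/5% CO2; Ca2+ flux fluorescence → peak.freq.avg; peak.freq.avg = 0 dropped; bidirectional fit vs DMSO; EC05 POD.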

[13] = TAMU_HCS_1.5hr_SingleDonor1434_Cytotoxicity: Cytotoxicity Assessment using High-content Screening (HCS) Fluorescent Imaging for the Texas A&M University (TAMU) 1.5-hr Human Induced Pluripotent Stem Cell (iPSC)-derived Cardiotoxicity Assay (AID 2284234; active = hit-call score of the fitted dose curve at least 0.9, where 1 is the maximum)
Outline: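 Nuclear counts from Hoechst 33342 imaging define cytotoxicity here, with EC10 (10% cell-count loss relative to DMSO) as point of departure. iPSC cardiomyocytes received 0.2-100 uM test chemical in 0.5% DMSO for 1.5 h at 37 C.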

Measured: AC50

N#Cc1ccc(CC(=NNC(=O)Nc2ccc(OC(F)(F)F)cc2)c2cccc(C(F)(F)F)c2)cc1
not listed: [12] | [13]
inactive: all other assays above

CN(C)C(=N)N=C(N)N
active: [3] 18.1 µM | [6] 18.1 µM
not listed: [11] | [12] | [13]
inactive: all other assays above

c1ccc2c(c1)c1cccc3ccc4cccc2c4c31
inactive: [13]
active: [12] 9.92 µM
